Compounds without any hit were thinned out: in the full panel of roughly 79,000, 15% have a hit. Rule as the data show it: active = growth inhibition above about 70%; inactive = the rest.
Tests used:
[1] = NCI Yeast Anticancer Drug Screen. Data for the rad50 strain (AID 155);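 also: 0% = growth of vehicle-only cultures of the same strain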; conditions: S. cerevisiae rad50 strain growth inhibition; at 50.0 µM; hits give high values
Procedure, shortened: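 Inhibition values express reduced yeast growth in compound-treated cultures relative to vehicle-treated controls.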

[2] = NCI Yeast Anticancer Drug Screen. Data for the mec2-1 strain (AID 157); conditions: S. cerevisiae mec2-1 strain, at 50.0 µM, hits give high values
Procedure, shortened: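 Mutant yeast (mec2-1) grown with compound; growth inhibition relative to vehicle control reported.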

[3] = NCI Yeast Anticancer Drug Screen. Data for the sgs1 mgt1 strain (AID 161);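 also: 0% = growth of cultures given vehicle only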; conditions: S. cerevisiae sgs1 mgt1 strain, at 50.0 µM, hits give high values
Procedure, shortened: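 Compounds are added to genetically altered yeast, and growth is compared with cultures given vehicle alone to give percent inhibition.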

[4] = NCI Yeast Anticancer Drug Screen. Data for the cln2 rad14 strain (AID 165);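 also: 0% = growth equal to vehicle treated cultures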; conditions: S. cerevisiae cln2 rad14 strain, at 50.0 µM, hits give high values
Procedure, shortened: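 Readout is yeast growth inhibition versus vehicle-treated controls, using a strain with cln2 and rad14 alterations exposed to compound.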

[5] = NCI Yeast Anticancer Drug Screen. Data for the bub3 strain (AID 167); conditions: S. cerevisiae bub3 mutant strain, at 50.0 µM, hits give high values
Procedure, shortened: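 Steps: expose the mutant yeast strain to compound; grow alongside vehicle-treated cultures; measure growth; express inhibition against the vehicle cultures.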

[6] = NCI Yeast Anticancer Drug Screen. Data for the mlh1 rad18 strain (AID 175); conditions: S. cerevisiae mlh1 rad18 strain growth inhibition; at 50.0 µM; hits give high values
Procedure, shortened: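 Genetically defined yeast (DNA repair-deficient) exposed to compounds; growth inhibition determined relative to vehicle.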

Measured: growth inhibition

C=CCN1CC2CON(C(=O)C(OC)(c3ccccc3)C(F)(F)F)C2C1C(C)C (stereo unspecified)
inactive: [1] 2.05% | [2] -17.7% | [3] 9.15% | [4] 18.2% | [5] 24.2% | [6] -5.85%

Cc1nc2cc(N)c(F)cc2[nH]1
inactive: [1] -14.6% | [2] -6.95% | [3] 21.4% | [4] 12.8% | [5] 16.4% | [6] -0.1%

Cc1cccc(OCC(O)CN(Cc2ccsc2)c2ccccn2)c1 (stereo unspecified)
inactive: [1] 18.4% | [2] 16.4% | [3] 18.2% | [4] 37.3% | [5] 14.9% | [6] 8.2%

COc1ccc2c(c1)/C(=C/c1cc(OC)c(OC)c(OC)c1)C(=O)N2
inactive: [1] 4.3% | [2] -27.2% | [3] -8.7% | [4] -1.4% | [5] 1.2% | [6] 2.85%

COc1cc(C2OCC3C(c4ccc(O)c(OC)c4)OCC23)ccc1O (stereo unspecified)
inactive: [1] 6% | [2] -20.4% | [3] 10.9% | [4] 23.4% | [5] 0.2% | [6] 14.6%

CCCCC(C(=O)OCC)C(=O)OCC
inactive: [1] 5.9% | [2] 4.45% | [3] -6.35% | [4] -53% | [5] -2.75% | [6] -3.2%

O=[N+]([O-])C[C@@]12O[C@]3(O)C4C5CC(C6C5C3C61)C42 (stereo partly specified)
inactive: [1] 6.35% | [2] 10.5% | [3] 15.3% | [4] 2.7% | [5] 1.2% | [6] 8.05%

CN(C)c1ccc(C(=C2C=CC(=[N+](C)C)C=C2)c2c(O)c(S(=O)(=O)[O-])cc3cc(S(=O)(=O)O)ccc23)cc1
inactive: [1] 1.4% | [2] -21.5% | [3] -41.5% | [4] 15.1% | [5] -14.6% | [6] 27.1%

COc1cc(C2C3=C(COC3=O)OC(C)(C)Oc3cc4c(cc32)OCO4)cc(OC)c1OC (stereo unspecified)
inactive: [1] 4.95% | [2] -11.8% | [3] 14.8% | [4] 52.9% | [5] -8.8% | [6] 22%

O=[N+]([O-])c1ccc(/C=C/c2cc(-c3ccccc3)nc3ccc4ccccc4c23)cc1
inactive: [1] -11.1% | [2] 5.1% | [3] 9.9% | [4] 3.2% | [5] -11.9% | [6] 4.5%

COC(=O)C1(Cc2ccc3c(c2)CCC3)Cc2ccccc2C1=O (stereo unspecified)
inactive: [1] 5.1% | [2] 22.4% | [3] 25.1% | [4] 21.6% | [5] 49.5% | [6] 8.8%

CCC(=O)Oc1ccc(Cl)cc1C
inactive: [1] -0.3% | [2] 7.7% | [3] 1.75% | [4] 5.55% | [5] 1.75% | [6] -13.3%

COc1ccc(C2NC(C(=O)O)Cc3c2[nH]c2ccccc32)cc1OC (stereo unspecified)
inactive: [1] -12.2% | [2] -5.6% | [3] -14.8% | [4] -12.9% | [5] -4.3% | [6] -22%

O=C1CCSc2c(cnc3ccccc23)N1
inactive: [1] -17.1% | [2] -12.4% | [3] -26.4% | [4] -18.1% | [5] -18.6% | [6] -46.8%

COC(=O)CCC(=O)Nc1ccc(Cl)cc1C
inactive: [1] -22.8% | [2] -9.45% | [3] -19.9% | [4] -6.5% | [5] -60% | [6] -21.2%

CC12CCC(=O)C=C1CCC1C2CCC2(C)C(C(=O)Cn3c(=O)cc[nH]c3=O)CCC12 (stereo unspecified)
inactive: [1] 1.2% | [2] -3.7% | [3] -0.5% | [4] 15.8% | [5] -1.35% | [6] 1.85%

OC(CN1CCCCC1)c1ccncc1 (stereo unspecified)
inactive: [1] 0.5% | [2] -24.8% | [3] -8.4% | [4] -0.9% | [5] 1% | [6] 1.4%

N#CCC(=O)c1ccc(N)cc1
inactive: [1] 16.1% | [2] -19.6% | [3] 2.2% | [4] 13.9% | [5] -11% | [6] 13.4%

BrC1CC1(c1ccccc1)c1ccccc1 (stereo unspecified)
inactive: [1] 0.1% | [2] 0.35% | [3] -3.5% | [4] -6.4% | [5] 3.65% | [6] -0.3%

O=C(O)C1=NN(c2ccc(S(=O)(=O)O)cc2)C(=O)C1N=Nc1ccc(S(=O)(=O)O)cc1 (stereo unspecified)
inactive: [1] 7.3% | [2] -0.6% | [3] 17.1% | [4] 16.9% | [5] -1% | [6] 13%

CCN(CC)CC
inactive: [1] -8.4% | [2] -6.2% | [3] -21.2% | [4] -53.4% | [5] -19% | [6] 19.4%

CC1=CC(O)(Cc2ccccc2)CC(C)(C)C1 (stereo unspecified)
inactive: [1] 2.1% | [2] -36.2% | [3] -17.9% | [4] -0.9% | [5] -27.9% | [6] -28.9%

CC(C)(C)OC(=O)CC(c1ccccc1)c1ccccc1
inactive: [1] -11.5% | [2] -9.4% | [3] -8.7% | [4] -41.5% | [5] 49.1% | [6] -21.9%

O=[N+]([O-])c1ccc(CC(Cl)c2ccccn2)cc1 (stereo unspecified)
inactive: [1] 18.9% | [2] 9.85% | [3] 19.1% | [4] -11.4% | [5] 22.2% | [6] 42.2%

O=C(O)c1cccc(Br)c1[N+](=O)[O-]
inactive: [1] -19.9% | [2] -7.9% | [3] -26.6% | [4] -36.1% | [5] -8.1% | [6] -5.9%

C/C(O)=C(\C=NC(=S)c1ccncc1)C(=O)Nc1ccccc1C
inactive: [1] -26.4% | [2] -37.6% | [3] -4.8% | [4] 13.3% | [5] -4.5% | [6] -26.9%

NCCSC(O)(C(F)(F)F)C(F)(F)F
inactive: [1] 19.6% | [2] 8.85% | [3] 3.05% | [4] -15.2% | [5] 1.2% | [6] 23%

COC1OC(C(C)Br)C2OC(C)(C)OC12 (stereo unspecified)
inactive: [1] 7.1% | [2] 21.4% | [3] 3.5% | [4] -6.2% | [5] 9.85% | [6] 27.4%

Cc1cc(O)c(C(C)C)cc1S(=O)(=O)O
inactive: [1] 0.7% | [2] 0.2% | [3] 3.75% | [4] -1.5% | [5] 3.25% | [6] 5.15%

N/N=C1\C(=O)N(C2CCCCC2)C(=O)C1C(=O)NC1CCCCC1 (stereo unspecified)
inactive: [1] -10.9% | [2] -1.2% | [3] -15% | [4] -10.8% | [5] -20.4% | [6] -32.2%

Cc1c2c(cc3c(=O)ccn(CCN(C)C)c13)c(=O)ccn2CCN(C)C
inactive: [1] -71.1% | [2] -22.8% | [3] -11.8% | [4] 14.3% | [5] -20.4% | [6] -16.4%

N#CC(=C1c2ccccc2-c2ccccc21)c1ccccc1
inactive: [1] -14.2% | [2] 7.1% | [3] -2.35% | [4] -2.65% | [5] 2.75% | [6] -20.5%

O=S(=O)(O)CCCCBr
inactive: [1] 3.6% | [2] -31.4% | [3] 16.8% | [4] -5% | [5] -3% | [6] 13.5%

c1ccc(CCCCc2ccccc2)cc1
inactive: [1] 25.1% | [2] 3.2% | [3] 14.1% | [4] 6.4% | [5] 3.35% | [6] 11.4%

CN(C)C(=O)Sc1ccc(O)cc1
inactive: [1] 5.05% | [2] -21.6% | [3] -4.65% | [4] -28.3% | [5] 12.9% | [6] -2.8%

Oc1ccc(Cl)cc1Cc1cc(Cl)cc(Cc2cc(Cl)cc(Cc3cc(Cl)cc(Cc4cc(Cl)ccc4O)c3O)c2O)c1O
inactive: [1] -31.2% | [2] 0.5% | [3] -5.4% | [4] -16.6% | [5] -26% | [6] -27.1%

CN(C)Cc1cc(C(=O)c2ccccc2)c(O)cc1O
inactive: [1] -38.4% | [2] -4.05% | [3] -0.9% | [4] -23.6% | [5] -2.05% | [6] 13.2%

CC(O)C(O)C(O)C(O)C(/C=N/Nc1ccccc1)=N/Nc1ccccc1 (stereo unspecified)
inactive: [1] 3.75% | [2] -14% | [3] 8.1% | [4] -9.95% | [5] 0.25% | [6] 22.8%

COc1ccc(Cc2nnc(SC)n2-c2ccc(F)cc2)cc1OC
inactive: [1] 8.7% | [2] -8.25% | [3] 21% | [4] 6.15% | [5] 25.2% | [6] 16.6%

NC(=O)COc1ccccc1
inactive: [1] -14.5% | [2] -8.75% | [3] -1.1% | [4] 14.6% | [5] -0.15% | [6] 27.9%

CCCCCC(CCCCC)c1ccccn1
inactive: [1] -14.3% | [2] -11.4% | [3] 3.95% | [4] 22.4% | [5] 26.9% | [6] 4.1%

Reference: PubChem BioAssay (NCI)
